Data on 40 compounds can be found in PubChem BioAssay.

A number with no mark means an inactive call. Active and inactive are the calls of the source. Unless noted, no rule for the calls is given here.

By inhibition is commonly meant the drop in the measured response relative to a control, in per cent.

Assay [1] in a line: antimalarial activity against Dd2 strain (AID 2302;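 active = growth inhibition above 50% at the single 2 µM test dose, taken to imply half-maximal potency below 2 µM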;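 also: 0% = DMSO untreated growth and 100% = chloroquine plus artemisinin killed control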). To be noted: P. falciparum Dd2 in RBCs, LDH growth readout, 72 h; at 2 µM; stronger effect = higher value.
Assay [2] is described as follows: HepG2 cytotoxicity, primary screen, cytotoxicity control for P. falciparum antimalarial project, cell-based, ATP luminescence (AID 2303;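 active = inhibition above 50%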;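 also: 0% = DMSO wells and 100% = digitonin-killed cells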). To be noted: HepG2 viability, 24-48 h, at 10 µM, stronger effect = higher value.
Assay [3] deals with L-lactate dehydrogenase (Plasmodium falciparum (isolate CDC / Honduras)) (UniProt Q27743). Kind of assay: PfLDH activity inhibition – cell lysate, 3D7 strain, counter-screen for P. falciparum growth inhibition project (AID 2304).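 Also: 0% = vehicle and 100% = reference inhibitor.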 To be noted: P. falciparum 3D7 crude extract, LDH APAD/NBT absorbance; at 2 µM; stronger effect = higher value. A general note: A counterscreen serves to expose hits that act by an unwanted route or on another target.

Assay [4] in a line: inhibition of 3D7 malaria parasite growth – strain 3D7 (AID 2306).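 Also: 0% = DMSO wells and 100% = chloroquine plus artemisinin control wells.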 As to conditions: P. falciparum 3D7 erythrocytic growth, LDH absorbance, 72 h; at 2 µM; stronger effect = higher value.
A short description of assay [5]: circadian clock period modulators, cell-based, LOPAC library, luminescence reporter (AID 2774).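 Also: values are relative to mean of DMSO wells on each plate.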 To be noted: circadian reporter cells, at 7 µM, actives lie on both sides.

L-lactate dehydrogenase (Plasmodium falciparum (isolate CDC / Honduras)), sequence (Q27743 whole entry, looked up): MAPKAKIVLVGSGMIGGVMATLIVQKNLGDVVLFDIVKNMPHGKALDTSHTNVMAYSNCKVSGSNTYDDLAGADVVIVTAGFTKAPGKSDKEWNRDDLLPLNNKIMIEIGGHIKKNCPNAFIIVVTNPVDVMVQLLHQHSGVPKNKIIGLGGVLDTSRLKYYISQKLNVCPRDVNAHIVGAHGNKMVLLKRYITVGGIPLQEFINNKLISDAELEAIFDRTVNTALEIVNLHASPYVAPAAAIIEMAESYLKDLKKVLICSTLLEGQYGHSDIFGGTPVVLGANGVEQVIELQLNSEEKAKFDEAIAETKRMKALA

`Cc1[nH]c2c(c(=O)c1Cl)-c1ccc(Oc3cccc(C(F)(F)F)c3)cc1C2=O`: the growth inhibition is 97% (active) in assay [1] and 98% (active) in assay [4]. The inhibition is 25% in assay [2] and 2% in assay [3].
In the same order, the values of `O=C(NC=Nc1cc([N+](=O)[O-])c(-c2cccnc2)n1-c1ccc(O)cc1)c1ccccc1` are 62% (active), 102% (active), 17% and 6%.
On to `Nc1cc(C=Cc2ccc(O)cc2)nc2ccccc12`, for which the values for the growth inhibition in assay [1] and in assay [4] were 14% and 100% (active), respectively. In addition, the values for the inhibition in assay [2] and in assay [3] were 15% and 3%, respectively.
As to `O=[N+]([O-])c1cccc(-c2nc3ccc(C4=N[C@H]5CCCC[C@H]5N4)cc3[nH]2)c1`, the growth inhibition in assay [1] is 81% (active); in assay [4] it was 101% (active). Moreover, the inhibition in assay [2] was 4%; in assay [3], -7%.
Turning to `ON=C1CCc2cc(-c3nc(-c4cccc(OCCNCc5ccc(F)cc5)c4)[nH]c3-c3ccncc3)ccc21`, the growth inhibition was 69% (active) in assay [1] and 89% (active) in assay [4]. The inhibition was 76% (active) in assay [2] and -3% in assay [3].
Consider `CN(C)CCCOc1ccc(-c2nc(-c3ccc4c(c3)CCC4=NO)c(-c3ccncc3)[nH]2)cc1`, for which the growth inhibition in assay [1] is 63% (active); in assay [4], 96% (active). The inhibition is 68% (active) in assay [2] and -3% in assay [3].
In the same order, the values of `CO[C@H](C)[C@H](NC(=O)[C@H](CC(C)C)[C@H](CCC(F)(F)F)N(O)C=O)C(=O)Nc1nccs1` are 96% (active), 99% (active), 0% and 1%.
On the same counts, the results for `CN(C)C(=S)NN=Cc1cccc(O)c1O` are 55% (active), 91% (active), 11% and -2%.
In the same order, the values of `c1cc2nc(CCCCCc3nc4ccc(C5=N[C@@H]6CCCC[C@@H]6N5)cc4[nH]3)[nH]c2cc1C1=N[C@@H]2CCCC[C@@H]2N1` are 98% (active), 96% (active), 8% and 1%.
In the case of `CC(=NO)C1=C(O)C(c2ccccc2)N(c2ccccc2)C1=O` (stereo not given), the growth inhibition in assay [1] is 23%; in assay [4] it was 99% (active). In addition, the inhibition was 12% in assay [2] and -1% in assay [3].
Consider `CC(=NNC(N)=O)C1=C(O)C(c2ccccc2)N(C2CCCCC2)C1=O` (stereo not given), for which the figures for the growth inhibition in assay [1] and in assay [4] were 96% (active) and 93% (active), respectively. Besides, the inhibition in assay [2] was 59% (active); in assay [3] it was 0%.
In the case of `ON=C1CCc2cc(-c3nc(-c4ccc(OCCN5CCCCC5)cc4)[nH]c3-c3ccncc3)ccc21`, the growth inhibition in assay [1] is 54% (active); in assay [4], 99% (active). Also, the inhibition in assay [2] is 73% (active); in assay [3], 3%.
On to `CCCC[C@@H](C(=O)NCc1ccccc1C(F)(F)F)N1C(=O)CCC1C(=O)Nc1ccc([N+](=O)[O-])cc1` (stereo not given in full), for which the growth inhibition is 2% in assay [1] and 94% (active) in assay [4]. Moreover, the inhibition in assay [2] is 7%; in assay [3], 0%.
In the case of `O=C(NC=Nc1cc([N+](=O)[O-])c(-c2ccncc2)n1-c1ccccc1)c1cccc(O)c1`, the results for the growth inhibition in assay [1] and in assay [4] were 56% (active) and 100% (active), respectively. Further, the inhibition in assay [2] was 2%; in assay [3], 4%.
With `ON=C1CCc2cc(-c3cc(-c4ccc(OC5CCNCC5)cc4)oc3-c3ccncc3)ccc21`, the growth inhibition is 99% (active) in assay [1] and 101% (active) in assay [4]. In addition, the inhibition in assay [2] was 34%; in assay [3], 3%.
Regarding `Nc1ccc(-c2nc3cc(C4=N[C@H]5CCCC[C@H]5N4)ccc3o2)cc1[N+](=O)[O-]`, the growth inhibition was 33% in assay [1] and 95% (active) in assay [4]. In addition, the inhibition in assay [2] was 16%; in assay [3], 1%.
In the same order, the values of `CCC[C@@H]([C@@H](CC(C)C)C(=O)N[C@@H](CCCCNC(=O)OCc1ccccc1)C(=O)Nc1ncccn1)N(O)C=O` are 98% (active), 100% (active), 3% and 4%.
In the case of `CCOc1cc(C=NNc2nc(C)cc(-n3nc(C)cc3C)n2)ccc1O`, the growth inhibition in assay [1] was 52% (active); in assay [4], 93% (active). Also, the inhibition in assay [2] was 46%; in assay [3], 2%.
With `COc1ccc2nc(C)cc(NN=Cc3cc(C)ccc3O)c2c1`, the growth inhibition in assay [1] and in assay [4] was 100% (active) throughout. Moreover, the inhibition in assay [2] was 78% (active); in assay [3], -2%.
`CN(C)c1nc(NN=Cc2cc(Cl)ccc2O)nc(Nc2ccc(F)cc2)n1`: the growth inhibition in assay [1] was 46%; in assay [4], 94% (active). For the same compound, the inhibition in assay [2] was 32%; in assay [3] it was -3%.
As to `CCC[C@@H]([C@@H](CC(C)C)C(=O)N[C@@H](CCCN=C(N)NS(C)(=O)=O)C(=O)Nc1nccs1)N(O)C=O`, the growth inhibition in assay [1] is 41%; in assay [4] it was 95% (active). Further, the results for the inhibition in assay [2] and in assay [3] were 10% and 0%, respectively.
As for `Oc1cccc(-c2nc(-c3cccc(I)c3)c(-c3ccc(-c4nc(-c5cccc(O)c5)[nH]c4-c4cccc(I)c4)cc3)[nH]2)c1`, the growth inhibition was 66% (active) in assay [1] and 96% (active) in assay [4]. In addition, the inhibition is -4% in assay [2] and -2% in assay [3].
On to `CCN1CCN(c2cc(C)c3cc(NC(=O)c4ccc(C(C)(C)C)cc4)ccc3n2)CC1`, for which the figures for the inhibition in assay [2] and in assay [3] were 34% and -3%, respectively. In assay [4], the growth inhibition is 85% (active).
As for `CCCCCCCCCCCCC/C=C/C(O)C(N)CO` (stereo not given), the period change in assay [5] is 0.015 h.
As for `Oc1ccc2ccccc2c1C=NNc1nc(Nc2ccccc2)nc(Nc2ccccc2)n1`, the growth inhibition in assay [1] is 73% (active); in assay [4] it was 99% (active). Besides, the inhibition in assay [2] is 55% (active); in assay [3], -2%.
Regarding `CN(Cc1cnc2nc(N)nc(N)c2n1)c1ccc(C(=O)N[C@H](CCC(=O)O)C(=O)O)cc1`, the growth inhibition in assay [1] is 44%; in assay [4], 92% (active). Further, the values for the inhibition in assay [2] and in assay [3] were 65% (active) and -4%, respectively. Further, the period change in assay [5] is 0.095 h.
As to `O=[N+]([O-])c1ccc(Nc2nc(NN=Cc3cc(Cl)cc(Cl)c3O)nc(Nc3ccccc3)n2)cc1`, the growth inhibition in assay [1] is 72% (active); in assay [4] it was 100% (active). For the same compound, the figures for the inhibition in assay [2] and in assay [3] were 29% and -6%, respectively.
Take `CCCCCCCCCCCCCCCCCC(=O)NCC(COP(=O)([O-])OCC[N+](C)(C)C)OCC` (stereo not given): the period change in assay [5] is 0.195 h.
Consider `COc1ccc(Nc2nc(NN=Cc3cc(Br)ccc3O)nc(Nc3ccc([N+](=O)[O-])cc3)n2)cc1`, for which the growth inhibition was 37% in assay [1] and 97% (active) in assay [4]. Also, the inhibition was 27% in assay [2] and 7% in assay [3].
As to `CCCO[C@H](C(=O)OC)[C@@H](CC1Cc2ccccc2C1)C(=O)NCCC1=CCCCC1`, the growth inhibition is 57% (active) in assay [1] and 93% (active) in assay [4]. Besides, the results for the inhibition in assay [2] and in assay [3] were 6% and 1%, respectively.
Turning to `CCCCCCCCCCCCCCCCOCC(COCC(F)(F)F)OP(=O)(O)OCO` (stereo not given), the period change in assay [5] is 0.01 h.
Take `CCC[C@@H](C(=O)NCCc1cccc(OC)c1)N1C(=O)c2c(ccc(OC)c2OC)C1C(=O)Nc1c(C)cccc1C` (stereo not given in full): the growth inhibition was 32% in assay [1] and 94% (active) in assay [4]. Further, the results for the inhibition in assay [2] and in assay [3] were 6% and 3%, respectively.
As for `CCCCCCCCCCCCCCCC(=O)NCC(COP(=O)([O-])OCC[N+](C)(C)C)OCC` (stereo not given), the period change in assay [5] was -0.285 h.
On to `Nc1c2c(nc3ccccc13)C(=Cc1ccc(O)cc1)CCC2`, for which the results for the growth inhibition in assay [1] and in assay [4] were 6% and 99% (active), respectively. For the same compound, the figures for the inhibition in assay [2] and in assay [3] were 9% and 5%, respectively.
Take `O=C(/C=C/c1ccc(Cl)c(Cl)c1)NCCCCCN1CC[C@H](c2c[nH]c3ccccc23)[C@H](O)C1`: the values for the growth inhibition in assay [1] and in assay [4] were 9% and 96% (active), respectively. Moreover, the inhibition in assay [2] was 12%; in assay [3] it was -5%.
For the compound `COc1ccc2c(c1)c(CC(=O)O)c(C)n2Cc1ccc(F)cc1`, in assay [5], the period change was -0.005 h.
Take `Oc1ccc(-c2nc(-c3ccc4oc5ccc(-c6[nH]c(-c7ccc(O)cc7)nc6-c6ccccc6)cc5c4c3)c(-c3ccccc3)[nH]2)cc1`: the growth inhibition in assay [1] was 71% (active); in assay [4] it was 84% (active). The inhibition was -2% in assay [2] and 3% in assay [3].
In the same order, the values of `COc1ccc(Nc2nc(NN=Cc3cc(Br)c(O)cc3O)nc(Nc3ccc([N+](=O)[O-])cc3)n2)cc1` are 23%, 97% (active), 30% and 4%.
With `COc1ccc2nc(/N=C(/N)NC(=O)Nc3ccccc3)nc(C)c2c1`, the growth inhibition in assay [1] is 15%; in assay [4], 90% (active). The inhibition was 3% in assay [2] and -1% in assay [3].
As for `O=[N+]([O-])c1ccc(-c2nc3ccc(C4=N[C@H]5CCCC[C@H]5N4)cc3[nH]2)cc1`, the growth inhibition is 30% in assay [1] and 100% (active) in assay [4]. For the same compound, the inhibition is -1% in assay [2] and 3% in assay [3].
